MLL AF4-AF9 inh – blocks AF4 peptide binding to human AF9; P42568; 350,000 tested, 0.47% active; AID 651704; AlphaScreen, biotin-AF4 peptide binding to FLAG-AF9; inhibition, % at 10 µM;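 active = every replicate reaching a set inhibition limit, whatever the replicate mean, cut at about 25% in these data; inconclusive = mean inhibition reaches that limit but some replicates miss it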;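 also: 0% = plate neutral control median and 100% = total signal loss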
Glyco luc inh – blocks N-linked glycosylation in D54 reporter cells; AID 588692; reporter increase, % at 12.5 µM; D54 ERlucT glycosylation luciferase reporter, 24 h; percent of 100 nM tunicamycin response; 360,000 tested, 0.23% active;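 active = mean luciferase reporter signal, scaled so untreated is 0 and the glycosylation-blocking control 100, at or above a set limit in every replicate; inconclusive = mean reaches the limit but not every replicate does; inactive = mean below the limit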;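 also: luciferase carries N-glycosylation sites so blocking glycosylation raises the light; 0% = median of neutral control wells and 100% = median of 100 nM tunicamycin wells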
RAD52 anneal inh – blocks human RAD52 DNA annealing; P43351; recombinant RAD52 DNA annealing, FRET fluorescence; inhibition, % at 18.7 µM; 360,000 tested, 0.46% active; AID 651710;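 active = every replicate showing at least 50% inhibition; inconclusive = mean inhibition at least 50% but not in every replicate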
RAD54 inh – inhibitors of human RAD54 branch migration; AID 602329; inhibition, % at 10.4 µM; 360,000 tested, 0.14% active; Q92698; RAD54 Holliday junction branch migration, FAM/BHQ fluorescence;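 active = mean normalized replicate activity at least 40 and at least half of replicates scoring 40 or more; inconclusive = only one of the two criteria met; inactive = mean below 40 and under half of replicates reaching 40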;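 also: 0% = median of neutral control wells and 100% = median of positive control wells; inhibitors cause a drop in the FAM fluorescence signal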
Target sequence (Q92698 whole entry, looked up): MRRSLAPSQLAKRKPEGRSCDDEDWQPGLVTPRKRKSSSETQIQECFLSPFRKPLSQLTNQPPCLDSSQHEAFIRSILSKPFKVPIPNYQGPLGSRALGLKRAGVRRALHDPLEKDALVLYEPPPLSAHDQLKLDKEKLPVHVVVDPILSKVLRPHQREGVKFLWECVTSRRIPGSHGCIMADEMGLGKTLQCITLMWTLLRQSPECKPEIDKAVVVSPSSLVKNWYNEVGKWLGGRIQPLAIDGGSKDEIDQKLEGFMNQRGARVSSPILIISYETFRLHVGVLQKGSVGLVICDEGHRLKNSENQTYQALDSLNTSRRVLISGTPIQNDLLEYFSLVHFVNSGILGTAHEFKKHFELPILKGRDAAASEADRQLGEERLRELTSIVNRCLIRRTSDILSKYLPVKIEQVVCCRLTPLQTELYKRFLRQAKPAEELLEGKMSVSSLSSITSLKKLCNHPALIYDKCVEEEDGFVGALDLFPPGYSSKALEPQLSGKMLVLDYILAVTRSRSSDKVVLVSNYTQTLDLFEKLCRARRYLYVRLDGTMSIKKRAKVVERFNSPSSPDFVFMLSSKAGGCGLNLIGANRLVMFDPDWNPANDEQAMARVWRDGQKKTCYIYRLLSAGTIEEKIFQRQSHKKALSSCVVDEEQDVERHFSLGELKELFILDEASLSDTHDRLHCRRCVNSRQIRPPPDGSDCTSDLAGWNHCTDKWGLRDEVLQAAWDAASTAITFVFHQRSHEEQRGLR
CASP6 VEID inh – blocks human caspase-6 cleavage activity; inhibition, % at 12.5 µM; P55212; purified caspase-6, Z-VEID-R110 cleavage fluorescence; 350,000 tested, 0.53% active; AID 686996;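 active = mean inhibition across replicates at least about 35%, with every replicate also reaching that limit, limit read from the data; inconclusive = only one of the two criteria met; inactive = neither criterion met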;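 also: 0% = median of neutral control wells and 100% = no fluorescence left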
* marks the source's active call; other numbers are inactive results; i = inactive; ? = inconclusive; . = no result shown; ! = not active in a repeat. Most compounds without a hit are left out; they make up all but 1.2% or so of the library.

SMILES	MLL AF4-AF9 inh	Glyco luc inh	RAD52 anneal inh	RAD54 inh	CASP6 VEID inh
COc1cc(/C=C(\C(=O)O)c2ccc(S(=O)(=O)N3CCCC3)s2)cc(OC)c1	2.1	1.6	-17.7	-1.2	41.2*
O=C(CCN1C(=O)/C(=C/c2ccco2)SC1=S)Nc1ccc(C(=O)O)c(O)c1	6.0	-0.1	-365.1	-86.5	73.6*
CC(C)Sc1ccccc1C(=O)Nc1ccc2c(c1)n(C)c(=O)n2C	-5.6	34.5*	-6.6	5.9	-0.4
O=C(O)c1ccccc1NS(=O)(=O)c1ccc(N/N=C/c2ccc(O)c(O)c2)c([N+](=O)[O-])c1	5.4	0.8	11.2	-17.1	63.8*
Cc1c(NS(=O)(=O)c2cc(C(=O)NCc3cccc(Cl)c3)ccc2Cl)c(=O)n(-c2ccccc2)n1C	-5.6	-0.9	-7.9	0.1	0.6
COc1cccc(-c2ccc3c(c2)[C@@H]2[C@@H](CCN2C(=O)C2CCCCC2)[C@H](CO)N3)c1	36.1*	.	-13.4	.	-3.2
C[C@@H]1CN([C@@H](C)CO)C(=O)c2cc(NC(=O)c3ccccc3)ccc2O[C@@H](C)CCCCO[C@H]1CN(C)C(=O)c1ccccc1	1.9	.	-2.7	6.2	1.2
C[C@@H]1CCCCO[C@H](CN(C)Cc2ccc3c(c2)OCO3)[C@H](C)CN([C@@H](C)CO)C(=O)c2cc(NC(=O)Nc3cccc4ccccc34)ccc2O1	.	.	.	3.1	.
C[C@@H]1CN([C@@H](C)CO)C(=O)Cc2cc(NC(=O)c3ccncc3)ccc2O[C@H]1CN(C)Cc1ccncc1	-3.0	.	-10.9	-3.3	-0.6
CC(=O)N1CC2(C1)[C@H](c1ccc(-c3ccc(F)cc3)cc1)[C@H](CO)N2C(C)=O	-0.1	.	-5.8	.	1.0
Cc1onc(-c2c(Cl)cccc2Cl)c1C(=O)NC1C(=O)N2C1SC(C)(C)C2C(=O)O (centres undefined)	0.8	-0.3	-13.9	5.2	11.1
O=C(O)C(c1ccccc1)N1C(=O)/C(=C\c2ccc(-c3ccc(Br)cc3)o2)SC1=S (centres undefined)	4.3	-0.5	i	-75.5	71.3*
CN(C)c1ccc(/C=C2\SC(=O)N(CC(O)Cn3c4ccccc4c4ccccc43)C2=O)cc1 (centres undefined)	.	0.2	.	-0.8	.
C[C@@H]1CN([C@@H](C)CO)C(=O)c2cc(NC(=O)CCCCCC(=O)Nc3ccccc3N)ccc2O[C@@H]1CN(C)CC1CCCCC1	3.6	.	17.5	.	0.8
COc1ccc(-c2ccc(C3[C@@H]4CN(C(=O)Nc5cccc(F)c5)C[C@H]3N4)cc2)cc1 (some centres undefined)	8.5	.	84.0*	.	1.7
CCOc1ccc(-n2nc3c(Cl)nnc(C)c3c2C)cc1	58.1*	2.7	-14.7	-0.6	3.4
CCCN(CC1CC1)c1cc2c(c3c1ccn3C)C1CCC2C1 (centres undefined)	48.0*	-1.0	6.1	9.7	1.0
O=C(O)C[C@@H]1CC[C@@H](NC(=O)c2ccccc2F)[C@H](CO)O1	-6.9	.	-9.9	-6.0	1.0
COc1cc(-c2noc(C)c2/C=C/c2ccc(C(=O)O)cc2)cc(OC)c1OC	-2.7	5.3	-6.1	-8.4	35.4*
COc1ccc(N=C2S/C(=C\c3ccc(N4CCOCC4)o3)C(=O)N2CCc2c[nH]c3ccccc23)cc1	.	-3.7	.	-1.1	.
CC(C)NC(=O)Nc1ccc2c(c1)CC(=O)N([C@@H](C)CO)C[C@H](C)[C@H](CN(C)Cc1ccccc1)O2	4.6	.	0.3	15.6	-0.6
CC(=O)N(C)C[C@H]1Oc2cc(C#Cc3cccnc3)ccc2S(=O)(=O)N([C@@H](C)CO)C[C@@H]1C	-0.6	.	7.9	-2.5	0.9
CCN(Cc1ccccc1)c1cc2c(c3c1ccn3C)C1CCC2C1 (centres undefined)	25.3*	0.0	-3.6	-3.0	-2.8
O=C(O)c1c2c(nc3ccc(S(=O)(=O)N4CCC(C(=O)NC5CCCCCC5)CC4)cc13)CCCC2	0.6	-0.4	-13.2	.	43.1*
CC1=NN(c2ccc(C)c(C)c2)C(=O)/C1=C\C=C\c1ccc([N+](=O)[O-])o1	1.0	-15.4	-14.1	.	47.2*
SMILES	MLL AF4-AF9 inh	Glyco luc inh	RAD52 anneal inh	RAD54 inh	CASP6 VEID inh
O=C(O)COc1ccc2c(c1)O/C(=C\c1ccco1)C2=O	-0.4	1.8	-106.6	-18.6	51.7*
C[C@H]1CN([C@@H](C)CO)C(=O)c2cc(NC(=O)c3ccncc3)ccc2O[C@@H]1CN(C)C(=O)Nc1ccc(C(F)(F)F)cc1	-3.5	.	-1.3	-2.2	-0.9
CC(C)NC(=O)Nc1ccc2c(c1)C(=O)N(C)[C@H]1CC[C@H](CC(=O)Nc3ccc(F)cc3)O[C@@H]1CO2	-1.5	.	1.1	2.6	-2.4
CC1CCCC(C)N1C(=O)COC(=O)/C=C/c1ccco1 (centres undefined)	0.7	1.5	-18.1	-8.8	15.9
Cc1c(C)n(CC(O)CNc2ccccc2)c2ccccc12 (centres undefined)	25.7*	-1.6	-11.8	.	0.8
Cc1ccccc1-c1cc2nc(NCCCN(C)C)n(C)c(=O)c2s1	?	-0.2	25.0	11.9	-3.9
C(=N\Nc1nc2ccccc2[nH]1)/C1CCCCC1	25.7*	-1.3	-4.4	.	2.2
O=C(Nc1nc(-c2ccco2)c(-c2ccco2)s1)c1c(F)cccc1Cl	2.9	-0.6	-13.6	8.0	75.4*
O=C(C[C@H]1C[C@H]2c3cc(NC(=O)CC4CC4)ccc3O[C@H]2[C@@H](CO)O1)NCC(F)(F)F	-3.0	.	-9.1	1.8	-3.1
COc1ccccc1-c1csc(C(NC(C)=O)c2ccccc2)n1 (centres undefined)	-1.3	41.7*	-16.1	-21.4	1.2
O=C(NC1CCCC1)N[C@@H]1CC[C@@H](CC(=O)N2CCOCC2)O[C@H]1CO	1.3	.	9.5	6.6	-0.5
COc1ccc(-c2csc(C(NC(C)=O)c3ccc(F)c(F)c3)n2)cn1 (centres undefined)	-6.7	-0.7	-8.4	11.5	0.9
C#CCOCCOCCOCCNc1nc(N2CCN(C(=O)[C@H](CCCCN)n3cc(CN)nn3)CC2)nc(N2CCN(C(=O)[C@H](CCC(=O)O)n3cc(CN)nn3)CC2)n1	9.6	3.1	4.0	-34.1	-228.1
C[C@@H]1CN([C@@H](C)CO)C(=O)Cc2cc(NC(=O)Cc3ccccc3)ccc2O[C@@H]1CN(C)Cc1ccncc1	-2.7	.	-0.5	-1.2	-1.9
C[C@@H](NC(=O)C[C@H]1CC[C@H]2[C@@H](COC[C@H](O)CN2C(=O)Nc2ccccc2)O1)c1ccccc1	-0.3	.	3.4	1.0	1.5
Cc1nc(-c2ccccc2)sc1-c1nc(-c2ccncc2)ncc1S(=O)(=O)c1ccccc1	.	57.1*	.	-1.1	.
Cc1onc(-c2c(Cl)cccc2Cl)c1C(=O)N[C@@H]1C(=O)N2[C@@H]1SC(C)(C)[C@@H]2C(=O)O	-1.9	31.0*!	-3.6	0.3	0.1
CC(=O)c1cccc(-c2cnc3c(NC=O)cc(-c4ccc(C(=O)N5CCOCC5)cc4)cn23)c1	-2.3	-5.6	-33.8	7.3	6.4
O=c1cc(OCc2ccccc2)cc[nH]1	74.8*	3.4	-3.7	-4.8	4.1
O=c1cc(O)c2ccc(O)cc2o1	-1.5	-4.3	-12.0	-4.1	-0.2
O=C(NC1CCCCC1)N[C@H]1CC[C@H](CC(=O)N2CCOCC2)O[C@@H]1CO	-1.8	.	2.0	-8.2	-2.7
CCCn1c(=O)c2sccc2n2c(CCCC(=O)NCc3ccco3)nnc12	4.0	0.6	-15.4	-10.9	58.1*
COc1ccc(C(=O)Nc2ccc3c(c2)C(=O)N(C)C[C@H](OC)[C@@H](C)CN[C@@H](C)CO3)cc1	-2.4	.	-4.9	-2.1	0.8

Source: PubChem (Broad Institute)
